# The campaign covered roughly 5,500 compounds. About 2,000 (36%) were called active. Roughly 18% stayed inconclusive and do not appear here. This is one part of the list. Unmarked numbers belong to inactive results. Cut-off read from the data, not from the text of the source: active = normalized growth mostly below about 0.91 (no sharp cut-off); inconclusive = no clear call, values can overlap the other calls; inactive = mostly above about 0.92.
# Experiment: chemical genetic growth profiling, strain panel (AID 1159580);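 note: tested at 20 µM; growth read once vehicle control cultures reached saturation at 30 °C; 1 = growth at the plate median or of vehicle wells; lower values mean less growth of the strain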
# Conditions: S. cerevisiae deletion strains, growth OD
# [1] = locus YDL101C, strain DUN1, active compounds read low
# [2] = locus YHR030C, strain SLT2, active compounds read low
smiles,measurement,setting,value
COc1ccc(OCC(N)=O)cc1,normalized growth,"locus YAL013W, strain DEP1, active compounds read low",1.01
same,normalized growth,"locus YBR229C, strain ROT2, active compounds read low",1.02
same,normalized growth,"locus YCL061C, strain MRC1, active compounds read low",1.01
same,normalized growth,[1],1.01
same,normalized growth,"locus YDL134C, strain PPH21, active compounds read low",1.01
same,normalized growth,"locus YDR150W, strain NUM1, active compounds read low",0.898
same,normalized growth,"locus YEL061C, strain CIN8, active compounds read low",1.03
same,normalized growth,"locus YGR078C, strain PAC10, active compounds read low",1.01
same,normalized growth,"locus YGR229C, strain SMI1, active compounds read low",1.01
same,normalized growth,[2],1.07
same,normalized growth,"locus YHR087W, strain rtc3, active compounds read low",1.01
same,normalized growth,"locus YJL187C, strain SWE1, active compounds read low",1.01
same,normalized growth,"locus YJR043C, strain POL32, active compounds read low",1.02
same,normalized growth,"locus YJR075W, strain HOC1, active compounds read low",1.04
same,normalized growth,"locus YLR039C, strain RIC1, active compounds read low",1.02
same,normalized growth,"locus YLR058C, strain SHM2 (second series), active compounds read low",1.02
same,normalized growth,"locus YLR085C, strain ARP6, active compounds read low",1.05
same,normalized growth,"locus YLR262C, strain YPT6, active compounds read low",1.04
same,normalized growth,"locus YML094W, strain GIM5, active compounds read low",1.02
same,normalized growth,"locus YMR219W, strain ESC1, active compounds read low",1.01
same,normalized growth,"locus YMR263W, strain SAP30, active compounds read low",0.996
same,normalized growth,"locus YMR307W, strain GAS1, active compounds read low",1.07
same,normalized growth,"locus YNL128W, strain TEP1, active compounds read low",1.01
same,normalized growth,"locus YNL153C, strain GIM3, active compounds read low",1.01
same,normalized growth,"locus YNL298W, strain CLA4 (second series), active compounds read low",1.03
same,normalized growth,"locus YNL322C, strain KRE1, active compounds read low",1.03
same,normalized growth,"locus YNR030W, strain Alg12, active compounds read low",1.02
same,normalized growth,"locus YOL006C, strain TOP1, active compounds read low",1.01
same,normalized growth,"locus YPL055C, strain LGE1, active compounds read low",1.01
same,normalized growth,"locus YPL241C, strain CIN2, active compounds read low",1.02
same,normalized growth,"locus YPR135W, strain CTF4, active compounds read low",1.04
COc1ccc(CC2CCC(=NOC(=O)c3ccc(C(C)(C)C)cc3)CC2)cc1 (configuration not stated),normalized growth,"locus YAR019C, strain CDC15, active compounds read low",0.991
same,normalized growth,"locus YBL105C, strain PKC1, active compounds read low",1.01
same,normalized growth,"locus YBR135W, strain CKS1, active compounds read low",0.988
same,normalized growth,"locus YBR136W, strain MEC1, active compounds read low",0.985
same,normalized growth,"locus YBR160W, strain CDC28, active compounds read low",0.993
same,normalized growth,"locus YDL017W, strain CDC7, active compounds read low",0.982
same,normalized growth,"locus YDL028C, strain MPS1, active compounds read low",0.984
same,normalized growth,[1],0.977
same,normalized growth,"locus YDL108W, strain KIN28, active compounds read low",0.984
same,normalized growth,"locus YDL132W, strain cdc53, active compounds read low",0.977
same,normalized growth,"locus YDL214C, strain PRR2, active compounds read low",0.947
same,normalized growth,"locus YDR052C, strain DBF4, active compounds read low",0.975
same,normalized growth,"locus YDR054C, strain cdc34, active compounds read low",0.98
same,normalized growth,"locus YDR226W, strain ADK1, active compounds read low",0.979
same,normalized growth,"locus YDR477W, strain SNF1, active compounds read low",0.946
same,normalized growth,"locus YER123W, strain YCK3, active compounds read low",0.927
same,normalized growth,"locus YER133W, strain GLC7, active compounds read low",0.936
same,normalized growth,"locus YFL009W, strain cdc4, active compounds read low",0.969
same,normalized growth,"locus YFL029C, strain CAK1, active compounds read low",0.988
same,normalized growth,"locus YFR003C, strain YPI1, active compounds read low",0.983
same,normalized growth,"locus YFR019W, strain FAB1, active compounds read low",0.972
same,normalized growth,"locus YFR028C, strain CDC14, active compounds read low",0.975
same,normalized growth,"locus YGR040W, strain KSS1, active compounds read low",0.936
same,normalized growth,"locus YGR052W, strain FMP48, active compounds read low",0.958
same,normalized growth,"locus YGR092W, strain DBF2, active compounds read low",0.999
same,normalized growth,[2],0.828 (active)
same,normalized growth,"locus YHR079C, strain IRE1, active compounds read low",0.999
same,normalized growth,"locus YHR082C, strain KSP1, active compounds read low",1.01
same,normalized growth,"locus YHR205W, strain SCH9, active compounds read low",0.999
same,normalized growth,"locus YIL147C, strain SLN1, active compounds read low",0.978
same,normalized growth,"locus YJL095W, strain BCK1, active compounds read low",0.952
same,normalized growth,"locus YJL128C, strain PBS2, active compounds read low",0.993
same,normalized growth,"locus YJL157C, strain FAR1, active compounds read low",0.955
same,normalized growth,"locus YJR016C, strain ILV3, active compounds read low",0.99
same,normalized growth,"locus YJR066W, strain TOR1 (second series), active compounds read low",0.909
same,normalized growth,"locus YJR066W, strain TOR1, active compounds read low",1.06
same,normalized growth,"locus YKL048C, strain ELM1, active compounds read low",0.953
same,normalized growth,"locus YKL067W, strain YNK1, active compounds read low",0.951
same,normalized growth,"locus YKL101W, strain HSL1, active compounds read low",0.941
same,normalized growth,"locus YKL193C, strain SDS22, active compounds read low",0.987
same,normalized growth,"locus YKL203C, strain TOR2, active compounds read low",1.01
same,normalized growth,"locus YLR113W, strain HOG1, active compounds read low",0.844 (active)
same,normalized growth,"locus YLR133W, strain CKI1, active compounds read low",0.961
same,normalized growth,"locus YLR403W, strain SFP1, active compounds read low",1.01
same,normalized growth,"locus YML070W, strain DAK1, active compounds read low",0.93
same,normalized growth,"locus YMR001C, strain CDC5, active compounds read low",0.986
same,normalized growth,"locus YMR205C, strain PFK2 (second series), active compounds read low",0.959
same,normalized growth,"locus YMR277W, strain FCP1, active compounds read low",0.976
same,normalized growth,"locus YNL006W, strain LST8, active compounds read low",1
same,normalized growth,"locus YNL020C, strain ARK1, active compounds read low",0.964
same,normalized growth,"locus YNL161W, strain CBK1, active compounds read low",0.994
same,normalized growth,"locus YNL183C, strain NPR1, active compounds read low",1.06
same,normalized growth,"locus YNL207W, strain RIO2, active compounds read low",0.973
same,normalized growth,"locus YNL222W, strain SSU72, active compounds read low",0.993
same,normalized growth,"locus YNL307C, strain MCK1 (second series), active compounds read low",0.94
same,normalized growth,"locus YOL078W, strain AVO1, active compounds read low",0.988
same,normalized growth,"locus YOL136C, strain PFK27, active compounds read low",0.956
same,normalized growth,"locus YOR061W, strain CKA2, active compounds read low",0.963
same,normalized growth,"locus YOR119C, strain RIO1, active compounds read low",1.02
same,normalized growth,"locus YOR231W, strain MKK1, active compounds read low",0.975
same,normalized growth,"locus YOR329C, strain SCD5, active compounds read low",0.998
same,normalized growth,"locus YPL031C, strain PHO85, active compounds read low",0.937
same,normalized growth,"locus YPL153C, strain RAD53, active compounds read low",0.924
same,normalized growth,"locus YPL204W, strain HRR25, active compounds read low",0.916
same,normalized growth,"locus YPL209C, strain IPL1, active compounds read low",0.988
same,normalized growth,"locus YPL256C, strain CLN2, active compounds read low",0.881
same,normalized growth,"locus YPR025C, strain CCL1, active compounds read low",0.999
same,normalized growth,"locus YPR106W, strain ISR1, active compounds read low",0.986
same,normalized growth,"locus YPR111W, strain DBF20, active compounds read low",0.98
same,normalized growth,"strain NNK1, active compounds read low",0.977
same,normalized growth,"strain TSCII, active compounds read low",0.978

# Reference: PubChem BioAssay AID1159580 (chemical genetic matrix, 2015)
